The text below walks through data of PubChem BioAssay (NCATS).

Structures are written as SMILES. Results filed as inconclusive are left out. Entries that show only a call come without a potency. Activity calls are given as the source filed them. The call rests on the fitted dose curve; in most records, active means well fitted cell-killing curve with a large enough effect; inconclusive means small, poorly fitted or top-dose-only effect; inactive means flat fitted curve, though single readings scatter. Positions of bridges follow the written chain, without caps; N, C: chain ends. Non-standard residues stand in square brackets, D forms with d. Residues, ends and D or L forms follow the SMILES beside them. ξ: configuration not given here. *: point of attachment. Octanoyl(6-Me) = CCC(C)CCCCC(=O)*; ξThr(3R) = C[C@@H](O)C(N)C(=O)O; dDab = NCC[C@@H](N)C(=O)O; Dab = NCC[C@H](N)C(=O)O; Nva = CCC[C@H](N)C(=O)O; Cbz = O=C(OCc1ccccc1)*
Potency means the concentration at half of the fitted maximal effect.

The first assay is described as follows: qHTS of pediatric cancer cell lines to identify multiple opportunities for drug repurposing: Primary screen for TC32 cells (AID 1347089). Further: nearly all actives have a fitted effect of over 60% in size. As to conditions: TC32 Ewing sarcoma viability, CellTiter-Glo luminescence, 48 h; series mostly up to 45.8 µM. In short, it runs like this:
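Luminescent ATP read-out (CellTiter-Glo) of metabolically active TC32 cells after 48 h exposure. Concentration-response curves came from 11-point (MIPE, 0.78 nM–46 µM) or 8-point (NPC, 0.59 nM–46 µM) primary titrations; follow-up used 11 points.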
Consider `CCOC(=O)C1=C(C)NC(=S)NC1c1cccc(O)c1` (stereo not drawn), for which the Potency was 1310 nM (active).
On the same count and under the same terms, then `C=C1C(=O)O[C@H]2[C@@H]1CCC(C)=CCC[C@@]1(C)O[C@@H]21`, with 23400 nM (active).
For `O=C(CCCCCCC(=O)Nc1cccnc1)NO`, the Potency is 20800 nM (active).
Still for that read-out and setting: then `NC(=O)c1ncn([C@@H]2O[C@H](CO)[C@@H](O)[C@@H]2O)c1O`, with “inactive”; and `CN(C)c1ccc(C(=O)NCCCCCCC(=O)NO)cc1`, with 2620 nM (active); and `NC(=O)c1cccc(-c2cccc(OC(=O)NC3CCCCC3)c2)c1`, with “inactive”.
Still for that read-out and setting: then `O=C(CN1C(=O)C2(CCCC2)NC[C@H]1c1cc(F)cc(F)c1)Nc1ccc2c(c1)C[C@@]1(C2)C(=O)Nc2ncccc21`, with “inactive”; and `CC(C)(C)[N+]([O-])=Cc1ccc(S(=O)(=O)O)cc1S(=O)(=O)O`, with “inactive”.
Same read-out and setting: then `NC(=O)c1ncn([C@@H]2O[C@H](CO)[C@@H](O)[C@@H]2O)c1N`, with “inactive”; and `CC1(C)CC(O)CC(C)(C)N1[O]`, with “inactive”; and `CS[C@H]1SC[C@@H]2C(=O)N(C)[C@H](C(C)C)C(=O)OC[C@H](NC(=O)c3cnc4ccccc4n3)C(=O)N[C@H](C)C(=O)N(C)[C@@H]1C(=O)N(C)[C@H](C(C)C)C(=O)OC[C@H](NC(=O)c1cnc3ccccc3n1)C(=O)N[C@H](C)C(=O)N2C`, with 9.3 nM (active).
On to `Cc1cnc(Nc2ccc(CN3CCOCC3)cc2)nc1Nc1cccc(S(=O)(=O)NC(C)(C)C)c1`, for which the Potency was 9300 nM (active).
With `Cc1onc(-c2ccccc2)c1C(=O)N[C@@H]1C(=O)N2[C@@H](C(=O)O)C(C)(C)S[C@@H]12`, the Potency entry is “inactive”.
Same read-out and setting: then `CC(C)OC(=O)[C@H](C)N[P@](=O)(OC[C@H]1O[C@@H](n2ccc(=O)[nH]c2=O)[C@](C)(F)[C@H]1O)Oc1ccccc1`, with “inactive”.
`CC(=O)NCC(=O)N1[C@H]2CC[C@H]1c1cc(Nc3ncc(C(F)(F)F)c(NC4CCC4)n3)ccc12`: the Potency was 131 nM (active).
With `O=C(C=CC#Cc1cccc(NS(=O)(=O)c2ccccc2)c1)NO`, the Potency was 7390 nM (active).
Consider `O=C(c1ccc(F)cc1)N1CCC[C@H](c2nc(-c3ccc(F)cc3)no2)C1`, for which the Potency entry is “inactive”.
Same read-out and setting: then `OC[C@H]1OC(O)C[C@@H](O)[C@H]1O` (stereo partly drawn), with “inactive”; and `CCCCCCCCCCCC(CC1OC(=O)C1CCCCCC)OC(=O)C(CC(C)C)NC=O` (stereo not drawn), with “inactive”; and `CC(=O)OCC(=O)[C@@]12N=C(C)O[C@H]1C[C@H]1[C@@H]3CCC4=CC(=O)C=C[C@]4(C)[C@@H]3[C@@H](O)C[C@@]12C`, with “inactive”.
The same measure, in the same setting: next, `O=C(O)CCCCCC(=O)NN=C1CCCC1`: “inactive”.
Still for that read-out and setting: next, `CCCCOc1ccc(C(=O)Nc2ccc(F)cc2F)cc1`: “inactive”; `CN[C@@H]1C[C@H]2O[C@@](C)([C@H]1OC)n1c3ccccc3c3c4c(c5c6ccccc6n2c5c31)C(=O)N[C@H]4O`: 2940 nM (active); `CCC(C)CCCCC(=O)N[C@@H](CCN)C(=O)NC(C(=O)N[C@H](CCN)C(=O)N[C@@H]1CCNC(=O)C([C@@H](C)O)NC(=O)[C@@H](CCN)NC(=O)[C@@H](CCN)NC(=O)[C@@H](CC(C)C)NC(=O)[C@H](Cc2ccccc2)NC(=O)[C@H](CCN)NC1=O)[C@@H](C)O` (stereo partly drawn) ({Octanoyl(6-Me)}-[Dab][ξThr(3R)][dDab][dDab][Dab]F[dL][dDab][dDab][ξThr(3R)]; lactam 4-C): “inactive”.

A short description of another assay: qHTS of pediatric cancer cell lines to identify multiple opportunities for drug repurposing: Primary screen for DAOY cells (AID 1347090). Further: nearly all actives have a fitted effect of over 55% in size. Conditions: DAOY medulloblastoma viability, CellTiter-Glo luminescence, 48 h; series mostly up to 46 µM. In short, it runs like this:
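Viability measured as metabolically active cells via CellTiter-Glo luminescence following 48 hours of compound exposure, 11-point dilutions in confirmatory testing. 500-1,000 cells/well plated 5 hours before dosing; controls were DMSO and 2.3 µM bortezomib.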
For the compound `CC(C)(O)Cn1c(NC(=O)c2ccc(-c3cn[nH]c3)s2)nc2cc(CN3CCOCC3)ccc21`, the Potency is 2350 nM (active).
For `Cn1cc(C[C@@H](N)C(=O)O)c2ccccc21`, the Potency entry was “inactive”.
Consider `O=C(O)[C@H](CC(=O)N1C[C@@H]2CCCC[C@H]2C1)Cc1ccccc1`, for which the Potency result is “inactive”.
Still for that read-out and setting: then `C[C@H](CCC(=O)O)[C@H]1CCC2C3C[C@H](O)[C@@H]4C[C@H](O)CC[C@]4(C)C3CC[C@@]21C` (stereo partly drawn), with “inactive”; and `CCCCCCCN(CC)CCCC(O)c1ccc(NS(C)(=O)=O)cc1` (stereo not drawn), with “inactive”.
Same read-out and setting: next, `CCC[C@@H](C=O)NC(=O)[C@H](CC(C)C)NC(=O)[C@H](CC(C)C)NC(=O)OCc1ccccc1` (Cbz-Leu-Leu-[Nva]-aldehyde): 935 nM (active); `CC(Oc1ccc(O)cc1)(P(=O)(O)O)P(=O)(O)O`: “inactive”.
Turning to `N#Cc1cc(NC(=O)Nc2nnc(-c3ccncc3)s2)ccc1-c1cn[nH]c1`, the Potency entry was “inactive”.
Still for that read-out and setting: then `COc1ccnc2[nH]cc(C(=O)C(=O)N3CCN(C(=O)c4ccccc4)C[C@@H]3C)c12`, with “inactive”; and `OCCNC1CCCc2c1[nH]c1ccc(-c3ccccc3)cc21` (stereo not drawn), with “inactive”.
On the same count and under the same terms, then `COc1cc(C=CC(=O)CC(=O)C=Cc2ccc(O)c(OC)c2)ccc1O`, with 21500 nM (active).
For the compound `CC(=O)NC(CS)C(=O)O` (stereo not drawn), the Potency result was “inactive”.
On the same count and under the same terms, next, `C[C@@H](Cc1cc2c(c(C(N)=O)c1)N(CCCO)CC2)NCCOc1ccccc1OCC(F)(F)F`: “inactive”.
Same read-out and setting: then `COc1cc([C@@H]2c3cc4c(cc3[C@H](O)[C@H]3COC(=O)[C@@H]23)OCO4)cc(OC)c1OC`, with 118 nM (active); and `CC(C)N1[N]C(=C2C=c3cc(O)ccc3=N2)c2c(N)ncnc21`, with 5900 nM (active); and `CCOC(=O)C1=C(C)NC(=S)NC1c1cccc(O)c1` (stereo not drawn), with 469 nM (active).
`C=C1C(=O)O[C@H]2[C@@H]1CCC(C)=CCC[C@@]1(C)O[C@@H]21`: the Potency is 9350 nM (active).
On the same count and under the same terms, then `O=C(CCCCCCC(=O)Nc1cccnc1)NO`, with 14800 nM (active).
The same measure, in the same setting: then `NC(=O)c1ncn([C@@H]2O[C@H](CO)[C@@H](O)[C@@H]2O)c1O`, with “inactive”; and `CN(C)c1ccc(C(=O)NCCCCCCC(=O)NO)cc1`, with 2350 nM (active); and `NC(=O)c1cccc(-c2cccc(OC(=O)NC3CCCCC3)c2)c1`, with “inactive”.
For `O=C(CN1C(=O)C2(CCCC2)NC[C@H]1c1cc(F)cc(F)c1)Nc1ccc2c(c1)C[C@@]1(C2)C(=O)Nc2ncccc21`, the Potency entry was “inactive”.
Still for that read-out and setting: next, `CC(C)(C)[N+]([O-])=Cc1ccc(S(=O)(=O)O)cc1S(=O)(=O)O`: “inactive”.
Same read-out and setting: next, `NC(=O)c1ncn([C@@H]2O[C@H](CO)[C@@H](O)[C@@H]2O)c1N`: “inactive”.
For `CC1(C)CC(O)CC(C)(C)N1[O]`, the Potency result was “inactive”.
The same measure, in the same setting: then `CS[C@H]1SC[C@@H]2C(=O)N(C)[C@H](C(C)C)C(=O)OC[C@H](NC(=O)c3cnc4ccccc4n3)C(=O)N[C@H](C)C(=O)N(C)[C@@H]1C(=O)N(C)[C@H](C(C)C)C(=O)OC[C@H](NC(=O)c1cnc3ccccc3n1)C(=O)N[C@H](C)C(=O)N2C`, with 7.4 nM (active); and `Cc1cnc(Nc2ccc(CN3CCOCC3)cc2)nc1Nc1cccc(S(=O)(=O)NC(C)(C)C)c1`, with 4690 nM (active).
The same measure, in the same setting: then `Cc1onc(-c2ccccc2)c1C(=O)N[C@@H]1C(=O)N2[C@@H](C(=O)O)C(C)(C)S[C@@H]12`, with “inactive”; and `CC(C)OC(=O)[C@H](C)N[P@](=O)(OC[C@H]1O[C@@H](n2ccc(=O)[nH]c2=O)[C@](C)(F)[C@H]1O)Oc1ccccc1`, with “inactive”.
The same measure, in the same setting: then `CC(=O)NCC(=O)N1[C@H]2CC[C@H]1c1cc(Nc3ncc(C(F)(F)F)c(NC4CCC4)n3)ccc12`, with 18700 nM (active).
`O=C(C=CC#Cc1cccc(NS(=O)(=O)c2ccccc2)c1)NO`: the Potency was 2960 nM (active).
Still for that read-out and setting: next, `O=C(c1ccc(F)cc1)N1CCC[C@H](c2nc(-c3ccc(F)cc3)no2)C1`: “inactive”; `OC[C@H]1OC(O)C[C@@H](O)[C@H]1O` (stereo partly drawn): “inactive”.
Still for that read-out and setting: then `CCCCCCCCCCCC(CC1OC(=O)C1CCCCCC)OC(=O)C(CC(C)C)NC=O` (stereo not drawn), with “inactive”; and `CC(=O)OCC(=O)[C@@]12N=C(C)O[C@H]1C[C@H]1[C@@H]3CCC4=CC(=O)C=C[C@]4(C)[C@@H]3[C@@H](O)C[C@@]12C`, with “inactive”.
In the case of `O=C(O)CCCCCC(=O)NN=C1CCCC1`, the Potency result was “inactive”.
Still for that read-out and setting: then `CCCCOc1ccc(C(=O)Nc2ccc(F)cc2F)cc1`, with “inactive”; and `CN[C@@H]1C[C@H]2O[C@@](C)([C@H]1OC)n1c3ccccc3c3c4c(c5c6ccccc6n2c5c31)C(=O)N[C@H]4O`, with 469 nM (active); and `CCC(C)CCCCC(=O)N[C@@H](CCN)C(=O)NC(C(=O)N[C@H](CCN)C(=O)N[C@@H]1CCNC(=O)C([C@@H](C)O)NC(=O)[C@@H](CCN)NC(=O)[C@@H](CCN)NC(=O)[C@@H](CC(C)C)NC(=O)[C@H](Cc2ccccc2)NC(=O)[C@H](CCN)NC1=O)[C@@H](C)O` (stereo partly drawn) ({Octanoyl(6-Me)}-[Dab][ξThr(3R)][dDab][dDab][Dab]F[dL][dDab][dDab][ξThr(3R)]; lactam 4-C), with “inactive”.
